Test results: PubChem BioAssay (NCATS)
Values without a mark were called inactive. The call rests on the fitted dose curve; in most records, active means well fitted activation curve with a large enough effect; inconclusive means small, poorly fitted or top-dose-only effect; inactive means flat fitted curve, though single readings scatter.

Assay: Confirmation and Secondary Assay for Modulators of Hemoglobin Beta Chain Splicing at IVS2 654 locus (AID 910);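 further: HeLa cells stably carrying EGFP split by mutant beta-globin IVS2-654 intron; per-well total GFP intensity by laser scanning cytometry after 2-day treatment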
Conditions: HeLa EGFP-654 splicing reporter, GFP fluorescence, 48 h; series mostly up to 46.1 µM; activation (splicing correction): at the top concentration
Method in brief: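 Readout: per-well total peak green fluorescence (488 nm ex, 500–520 nm em) from objects 5–250 µm, reflecting correct splicing of an EGFP-654 reporter. Compounds were applied for 2 days at 37 °C to overnight-plated HeLa EGFP-654 cells; controls were DMSO and 500 nM IVS2-654 PNA.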
Further: % of control where 0% means no effect.

| SMILES | activation (splicing correction) |
| --- | --- |
| C=CC(C1=CC(=O)C(OC)=CC1=O)c1ccc(OC)cc1 (stereo not given) | 1.26% [at 38.3 µM] |
| O=C1C=CC(=C(c2ccc(O)cc2)c2ccc(O)cc2)C=C1 | -2.8% |
| COc1cc(OC)c2c(OC)c(-c3ccc4c(c3)OCO4)c(=O)oc2c1 | -1.07% [at 38.3 µM] |
| COc1cc2c(cc1OC)-c1c(oc3cc(O)cc(O)c3c1=O)CO2 | -7.69% |
| COc1cc(O)c(C(=O)/C=C/c2ccc(O)c(OC)c2)c(OC)c1 | 21.5% |
| COc1ccc2c(c1)OC/C(=C/c1ccc(OC)c(OC)c1)C2=O | -0.93% [at 38.3 µM] |
| CC1(C)C(=O)C=C[C@@]2(C)C1C=C[C@@]1(C)C2CC[C@@]2(C)C(c3ccoc3)OC(=O)C3OC312 (stereo not given in full) | -8.98% |
| COc1cccc(-c2cc(=O)c3ccc(OC)cc3o2)c1 | 2.49% [at 38.3 µM] |
| COc1cc(OC)c2c(=O)c(-c3ccc4c(c3)OCO4)coc2c1 | 1.21% [at 38.3 µM] |

Assay: Confirmation and Secondary Assay for Modulators of Hemoglobin Beta Chain Splicing at IVS2 705 locus (AID 930);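 further: HeLa cells stably expressing the EGFP-705 splicing reporter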
Conditions: HeLa EGFP-705 splicing reporter, GFP fluorescence, 48 h; series mostly up to 46.1 µM; activation: at the top concentration
Method in brief: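 Restored EGFP fluorescence after 2-day compound exposure reports splicing correction in IVS2-705 EGFP reporter HeLa cells; positive control was 500 nM splice-blocking PNA oligo. Signal measured as well total peak GFP intensity (488 nm excitation).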

| SMILES | activation |
| --- | --- |
| O=C1C=CC(=C(c2ccc(O)cc2)c2ccc(O)cc2)C=C1 | 0.538% |
| COc1cc(OC)c2c(OC)c(-c3ccc4c(c3)OCO4)c(=O)oc2c1 | 0.0176% [at 38.3 µM] |
| COc1cc(O)c(C(=O)/C=C/c2ccc(O)c(OC)c2)c(OC)c1 | -0.207% |
| COc1ccc2c(c1)OC/C(=C/c1ccc(OC)c(OC)c1)C2=O | -0.288% [at 38.3 µM] |
| CC1(C)C(=O)C=C[C@@]2(C)C1C=C[C@@]1(C)C2CC[C@@]2(C)C(c3ccoc3)OC(=O)C3OC312 (stereo not given in full) | -1.99% |
| COc1cccc(-c2cc(=O)c3ccc(OC)cc3o2)c1 | -0.389% [at 38.3 µM] |
